Laboratory results reported in the supplement of paper PMC11732987, “Enantioselective OTUD7B fragment discovery through chemoproteomics screening and high-throughput optimisation” (Communications Chemistry, 2025).

Experiments:
Assay in all cases: log2 ratio of Biotin-Ahx-Ub-VS probe labelling (fragment/DMSO); higher = less target engagement (more negative = stronger competition), active = hit call of the paper (q ≤ 0.05, log2 ratio ≤ -1)
Conditions in all cases: compound concentration: 200 uM; treatment time: 3 h
USP34 = USP34 (UniProt Q70CQ2)
Sequence of USP34 (Q70CQ2 whole entry, the tested form may be a part): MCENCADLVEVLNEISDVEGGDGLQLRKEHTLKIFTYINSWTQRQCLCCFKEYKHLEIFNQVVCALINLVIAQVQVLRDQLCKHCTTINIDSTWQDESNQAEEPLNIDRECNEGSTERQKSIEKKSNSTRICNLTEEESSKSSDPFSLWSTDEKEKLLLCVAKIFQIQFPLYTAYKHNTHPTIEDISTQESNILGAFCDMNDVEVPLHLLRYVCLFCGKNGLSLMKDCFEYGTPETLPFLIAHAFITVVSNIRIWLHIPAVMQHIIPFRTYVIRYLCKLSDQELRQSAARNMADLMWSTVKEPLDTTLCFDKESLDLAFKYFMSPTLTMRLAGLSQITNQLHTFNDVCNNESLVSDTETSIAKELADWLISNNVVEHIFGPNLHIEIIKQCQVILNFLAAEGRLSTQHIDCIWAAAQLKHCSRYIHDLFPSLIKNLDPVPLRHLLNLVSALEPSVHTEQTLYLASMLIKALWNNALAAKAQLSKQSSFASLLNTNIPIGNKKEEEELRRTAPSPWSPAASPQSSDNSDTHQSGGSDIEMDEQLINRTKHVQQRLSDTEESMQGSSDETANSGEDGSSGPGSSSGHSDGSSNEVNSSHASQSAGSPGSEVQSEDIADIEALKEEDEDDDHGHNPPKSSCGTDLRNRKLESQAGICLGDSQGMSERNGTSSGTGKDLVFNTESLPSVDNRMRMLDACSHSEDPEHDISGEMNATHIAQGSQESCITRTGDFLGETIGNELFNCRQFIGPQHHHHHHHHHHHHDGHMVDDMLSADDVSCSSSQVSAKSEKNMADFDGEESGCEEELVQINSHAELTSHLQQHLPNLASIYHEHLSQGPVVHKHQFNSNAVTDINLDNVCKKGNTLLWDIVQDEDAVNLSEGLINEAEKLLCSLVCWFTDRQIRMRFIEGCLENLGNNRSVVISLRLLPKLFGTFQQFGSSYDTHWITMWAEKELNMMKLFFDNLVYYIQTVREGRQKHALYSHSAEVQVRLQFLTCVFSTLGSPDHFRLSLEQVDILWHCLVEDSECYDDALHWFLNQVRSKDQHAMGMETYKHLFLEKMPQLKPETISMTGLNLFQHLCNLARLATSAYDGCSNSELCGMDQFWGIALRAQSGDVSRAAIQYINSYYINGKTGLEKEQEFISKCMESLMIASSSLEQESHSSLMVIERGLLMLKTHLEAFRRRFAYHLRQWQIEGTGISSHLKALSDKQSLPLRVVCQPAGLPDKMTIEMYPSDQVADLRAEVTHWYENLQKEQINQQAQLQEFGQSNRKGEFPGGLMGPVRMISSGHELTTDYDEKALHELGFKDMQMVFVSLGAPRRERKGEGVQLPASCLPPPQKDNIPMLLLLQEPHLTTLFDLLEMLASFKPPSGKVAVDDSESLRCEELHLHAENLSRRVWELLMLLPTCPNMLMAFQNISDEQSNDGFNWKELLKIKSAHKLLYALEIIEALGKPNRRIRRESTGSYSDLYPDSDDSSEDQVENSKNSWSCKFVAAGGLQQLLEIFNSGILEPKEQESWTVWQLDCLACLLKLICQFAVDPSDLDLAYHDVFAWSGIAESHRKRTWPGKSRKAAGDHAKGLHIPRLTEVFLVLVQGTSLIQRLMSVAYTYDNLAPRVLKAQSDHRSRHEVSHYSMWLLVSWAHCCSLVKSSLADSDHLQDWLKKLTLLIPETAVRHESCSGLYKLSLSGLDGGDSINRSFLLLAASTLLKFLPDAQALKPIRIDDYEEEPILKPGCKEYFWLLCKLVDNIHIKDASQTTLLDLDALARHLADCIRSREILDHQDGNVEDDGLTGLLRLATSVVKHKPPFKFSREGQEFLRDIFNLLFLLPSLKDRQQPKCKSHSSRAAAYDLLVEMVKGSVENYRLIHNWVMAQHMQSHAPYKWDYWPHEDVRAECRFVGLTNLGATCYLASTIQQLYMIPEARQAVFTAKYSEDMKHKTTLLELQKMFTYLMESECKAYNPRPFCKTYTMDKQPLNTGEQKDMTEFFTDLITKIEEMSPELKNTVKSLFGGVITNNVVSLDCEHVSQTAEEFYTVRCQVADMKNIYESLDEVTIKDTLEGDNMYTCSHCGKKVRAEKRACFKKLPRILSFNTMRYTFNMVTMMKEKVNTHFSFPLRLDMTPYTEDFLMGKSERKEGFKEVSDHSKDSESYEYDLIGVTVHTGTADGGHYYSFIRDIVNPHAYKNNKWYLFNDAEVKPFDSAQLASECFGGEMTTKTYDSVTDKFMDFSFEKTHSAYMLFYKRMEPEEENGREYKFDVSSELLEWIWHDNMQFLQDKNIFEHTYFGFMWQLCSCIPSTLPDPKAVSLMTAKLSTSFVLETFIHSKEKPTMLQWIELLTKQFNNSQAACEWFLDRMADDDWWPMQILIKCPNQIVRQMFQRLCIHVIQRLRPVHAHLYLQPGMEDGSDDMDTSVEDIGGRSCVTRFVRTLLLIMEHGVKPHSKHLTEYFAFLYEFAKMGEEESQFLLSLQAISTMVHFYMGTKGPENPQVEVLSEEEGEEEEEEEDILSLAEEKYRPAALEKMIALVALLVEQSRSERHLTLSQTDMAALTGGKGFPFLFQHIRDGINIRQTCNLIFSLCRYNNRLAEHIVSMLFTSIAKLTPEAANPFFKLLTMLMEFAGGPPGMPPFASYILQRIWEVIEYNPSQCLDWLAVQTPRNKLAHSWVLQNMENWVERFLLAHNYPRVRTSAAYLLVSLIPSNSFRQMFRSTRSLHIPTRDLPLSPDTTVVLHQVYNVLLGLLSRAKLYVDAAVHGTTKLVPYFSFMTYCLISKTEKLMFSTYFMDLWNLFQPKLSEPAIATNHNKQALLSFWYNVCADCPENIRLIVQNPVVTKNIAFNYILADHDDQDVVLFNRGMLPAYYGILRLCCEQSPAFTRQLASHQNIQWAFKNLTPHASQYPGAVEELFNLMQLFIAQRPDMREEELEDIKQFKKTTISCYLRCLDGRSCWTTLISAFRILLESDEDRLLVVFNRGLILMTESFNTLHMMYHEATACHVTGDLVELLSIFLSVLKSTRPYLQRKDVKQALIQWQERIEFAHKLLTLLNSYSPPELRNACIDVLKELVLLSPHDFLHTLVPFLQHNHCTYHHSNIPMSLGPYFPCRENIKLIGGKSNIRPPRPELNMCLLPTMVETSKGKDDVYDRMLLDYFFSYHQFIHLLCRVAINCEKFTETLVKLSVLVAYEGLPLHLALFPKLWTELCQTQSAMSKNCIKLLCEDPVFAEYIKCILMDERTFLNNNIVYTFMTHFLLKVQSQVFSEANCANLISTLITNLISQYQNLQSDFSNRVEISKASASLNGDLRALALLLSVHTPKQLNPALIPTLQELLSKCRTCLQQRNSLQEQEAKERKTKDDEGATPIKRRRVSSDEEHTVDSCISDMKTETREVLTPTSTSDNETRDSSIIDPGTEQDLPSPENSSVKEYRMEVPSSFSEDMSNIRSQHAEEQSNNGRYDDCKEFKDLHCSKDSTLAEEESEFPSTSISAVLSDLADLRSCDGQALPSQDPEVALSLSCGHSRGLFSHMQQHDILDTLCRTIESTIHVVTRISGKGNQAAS
Outline: (§1)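 In triplicate, 495 µg of HEK293T lysate per sample was incubated with fragment at 200 µM or vehicle for 3 h. Biotin-Ahx-Ub-VS was then added to 0.5 µM final for 1 h, and labelled DUBs were captured with NeutrAvidin, digested with LysC and trypsin, and measured by diaPASEF LC-MS/MS. Data are average log2 fragment/vehicle ratios by unpaired t-test from global-median-normalised Spectronaut label-free quantities, restricted to proteins with ≥2 unique peptides.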

USP36 = biological target: T1, USP36 (UniProt Q9P275)
T1 sequence (whole entry): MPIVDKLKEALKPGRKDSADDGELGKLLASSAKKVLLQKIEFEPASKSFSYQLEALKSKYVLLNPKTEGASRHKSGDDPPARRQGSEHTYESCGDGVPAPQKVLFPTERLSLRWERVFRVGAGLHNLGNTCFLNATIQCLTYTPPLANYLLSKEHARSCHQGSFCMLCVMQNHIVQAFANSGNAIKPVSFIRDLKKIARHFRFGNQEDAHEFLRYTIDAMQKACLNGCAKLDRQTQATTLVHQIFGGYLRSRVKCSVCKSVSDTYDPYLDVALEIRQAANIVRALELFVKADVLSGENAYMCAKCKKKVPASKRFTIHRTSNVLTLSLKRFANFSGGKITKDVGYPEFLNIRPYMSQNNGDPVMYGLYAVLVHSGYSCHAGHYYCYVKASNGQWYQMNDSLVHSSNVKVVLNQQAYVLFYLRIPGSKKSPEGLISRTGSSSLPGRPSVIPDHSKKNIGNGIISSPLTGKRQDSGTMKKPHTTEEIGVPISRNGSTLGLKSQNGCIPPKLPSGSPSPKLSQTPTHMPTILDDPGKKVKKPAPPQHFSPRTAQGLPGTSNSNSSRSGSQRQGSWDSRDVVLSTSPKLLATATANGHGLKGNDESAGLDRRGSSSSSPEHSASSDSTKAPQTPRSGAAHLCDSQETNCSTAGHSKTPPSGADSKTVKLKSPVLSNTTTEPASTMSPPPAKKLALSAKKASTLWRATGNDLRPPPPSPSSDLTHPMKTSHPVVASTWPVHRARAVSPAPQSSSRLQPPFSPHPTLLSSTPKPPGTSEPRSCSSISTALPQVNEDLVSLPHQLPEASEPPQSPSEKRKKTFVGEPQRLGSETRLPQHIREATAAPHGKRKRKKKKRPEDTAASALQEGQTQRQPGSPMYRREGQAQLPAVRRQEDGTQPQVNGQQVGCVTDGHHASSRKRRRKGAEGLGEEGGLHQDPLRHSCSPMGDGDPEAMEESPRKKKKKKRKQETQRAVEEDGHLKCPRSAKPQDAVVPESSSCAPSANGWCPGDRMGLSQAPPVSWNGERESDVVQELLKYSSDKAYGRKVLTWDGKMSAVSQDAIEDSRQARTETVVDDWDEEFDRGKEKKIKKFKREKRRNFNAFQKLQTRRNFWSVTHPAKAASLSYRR
Outline: as §1

USP38 = biological target: T2, USP38 (UniProt Q8NB14)
T2 sequence (whole entry): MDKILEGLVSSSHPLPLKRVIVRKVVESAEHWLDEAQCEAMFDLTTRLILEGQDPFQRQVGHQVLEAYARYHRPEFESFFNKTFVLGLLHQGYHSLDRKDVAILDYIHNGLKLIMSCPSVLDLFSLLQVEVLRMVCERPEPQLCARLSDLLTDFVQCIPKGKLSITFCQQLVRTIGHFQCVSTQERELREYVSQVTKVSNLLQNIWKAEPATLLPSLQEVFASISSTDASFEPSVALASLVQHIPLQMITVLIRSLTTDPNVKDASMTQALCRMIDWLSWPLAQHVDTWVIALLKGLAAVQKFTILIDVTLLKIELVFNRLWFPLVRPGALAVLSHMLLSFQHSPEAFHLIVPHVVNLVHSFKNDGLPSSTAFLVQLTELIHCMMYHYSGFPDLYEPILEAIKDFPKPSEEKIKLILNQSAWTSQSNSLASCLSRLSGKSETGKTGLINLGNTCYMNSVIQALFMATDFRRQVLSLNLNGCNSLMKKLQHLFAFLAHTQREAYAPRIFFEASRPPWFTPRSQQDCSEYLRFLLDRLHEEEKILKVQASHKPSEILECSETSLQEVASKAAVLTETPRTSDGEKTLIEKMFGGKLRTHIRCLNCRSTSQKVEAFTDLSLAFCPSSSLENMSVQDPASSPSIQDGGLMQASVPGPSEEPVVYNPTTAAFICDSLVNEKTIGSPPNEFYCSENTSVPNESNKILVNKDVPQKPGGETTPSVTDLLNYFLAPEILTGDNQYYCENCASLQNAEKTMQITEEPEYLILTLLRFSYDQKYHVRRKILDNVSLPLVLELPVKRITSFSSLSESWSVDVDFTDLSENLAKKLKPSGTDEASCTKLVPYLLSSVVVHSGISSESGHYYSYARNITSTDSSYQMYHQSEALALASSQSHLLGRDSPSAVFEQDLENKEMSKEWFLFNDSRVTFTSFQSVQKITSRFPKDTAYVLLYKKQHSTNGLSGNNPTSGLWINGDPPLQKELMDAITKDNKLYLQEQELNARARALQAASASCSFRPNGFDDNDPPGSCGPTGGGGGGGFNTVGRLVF
Outline: as §1

USP39 = biological target: T3, USP39 (UniProt Q53GS9)
T3 sequence (whole entry): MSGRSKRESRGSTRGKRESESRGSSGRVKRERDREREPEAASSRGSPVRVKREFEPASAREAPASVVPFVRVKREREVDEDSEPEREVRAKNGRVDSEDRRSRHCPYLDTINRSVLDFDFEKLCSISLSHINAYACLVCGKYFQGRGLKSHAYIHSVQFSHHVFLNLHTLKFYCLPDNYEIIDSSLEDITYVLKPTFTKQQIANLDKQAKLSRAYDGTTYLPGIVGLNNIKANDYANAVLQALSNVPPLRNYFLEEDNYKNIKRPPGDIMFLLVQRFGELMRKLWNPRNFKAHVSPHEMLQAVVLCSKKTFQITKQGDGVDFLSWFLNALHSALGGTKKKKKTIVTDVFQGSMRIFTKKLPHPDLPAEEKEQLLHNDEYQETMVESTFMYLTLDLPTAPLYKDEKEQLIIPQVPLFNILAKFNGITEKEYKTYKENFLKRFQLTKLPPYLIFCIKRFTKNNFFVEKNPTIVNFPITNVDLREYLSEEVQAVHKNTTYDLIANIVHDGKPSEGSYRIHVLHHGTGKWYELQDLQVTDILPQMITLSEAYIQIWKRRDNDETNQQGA
Outline: as §1

USP4 = biological target: T4, USP4 (UniProt Q13107)
T4 sequence (whole entry): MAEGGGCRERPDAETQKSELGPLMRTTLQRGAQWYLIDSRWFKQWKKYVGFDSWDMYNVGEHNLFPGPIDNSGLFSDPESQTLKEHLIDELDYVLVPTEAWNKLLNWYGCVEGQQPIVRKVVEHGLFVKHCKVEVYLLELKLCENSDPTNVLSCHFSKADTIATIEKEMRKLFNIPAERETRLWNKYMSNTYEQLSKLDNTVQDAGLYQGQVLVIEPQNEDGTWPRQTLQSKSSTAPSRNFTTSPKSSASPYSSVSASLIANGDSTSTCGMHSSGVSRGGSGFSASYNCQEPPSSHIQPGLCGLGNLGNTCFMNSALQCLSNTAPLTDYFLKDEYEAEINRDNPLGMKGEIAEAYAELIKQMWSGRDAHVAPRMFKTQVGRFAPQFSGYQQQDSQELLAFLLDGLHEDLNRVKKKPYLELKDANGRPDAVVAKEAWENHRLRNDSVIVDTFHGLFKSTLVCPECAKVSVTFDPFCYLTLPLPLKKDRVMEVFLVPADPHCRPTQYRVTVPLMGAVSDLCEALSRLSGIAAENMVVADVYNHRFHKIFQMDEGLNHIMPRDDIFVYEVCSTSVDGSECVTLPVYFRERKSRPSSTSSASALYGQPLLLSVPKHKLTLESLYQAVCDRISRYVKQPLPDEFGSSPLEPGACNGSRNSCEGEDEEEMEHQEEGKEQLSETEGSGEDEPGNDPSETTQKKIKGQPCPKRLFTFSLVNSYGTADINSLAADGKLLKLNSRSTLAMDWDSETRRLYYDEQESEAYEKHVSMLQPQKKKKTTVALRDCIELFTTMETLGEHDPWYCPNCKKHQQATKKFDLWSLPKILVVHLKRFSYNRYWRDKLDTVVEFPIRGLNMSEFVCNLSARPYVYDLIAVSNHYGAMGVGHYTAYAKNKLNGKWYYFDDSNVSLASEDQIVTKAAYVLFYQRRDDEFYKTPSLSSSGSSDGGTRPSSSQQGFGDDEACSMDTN
Outline: as §1

Measured: log2 ratio of Biotin-Ahx-Ub-VS probe labelling

O=C(CCl)NCc1ccc2c(c1)OCO2
inactive: USP34 0.112 | USP36 0.129 | USP38 -0.0864 | USP39 0.0456 | USP4 0.0604
